Data taken from PubChem BioAssay (NCATS).
Records with an inconclusive call do not appear. A call without a number means that no potency is given here. A number with no mark means an inactive call. Calls of active or inactive are those of the source. Calls come from the whole dose curve; as a rule, active = well fitted inhibition curve with a large enough effect; inconclusive = small, poorly fitted or top-dose-only effect; inactive = no such curve, though single readings can be large or run the other way.

Assay: Primary qHTS for small molecule stabilizers of the endoplasmic reticulum resident proteome: Secreted ER Calcium Modulated Protein (SERCaMP) assay (AID 1508630)
Conditions: SH-SY5Y GLuc-SERCaMP (Gaussia luciferase released on ER calcium loss) secretion, thapsigargin, luminescence; series mostly up to 38.4 µM
Method in brief: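 The SH-SY5Y reporter protocol was run at 3 concentrations up to 38.3 uM (primary) or 11 concentrations (follow-up): 16 h compound, 100 nM thapsigargin for 4 h, then extracellular luciferase luminescence.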
Potency is the fitted concentration of half-maximal effect.

Row | SMILES | Potency | activity change, negative = inhibition
1 | C[C@]12CC[C@H]3[C@@H](CCC4=CC(=O)CC[C@@]43C)[C@H]1CC[C@H]2O | inactive | 
2 | C=C1C[C@H]2[C@H]3CCC(=O)[C@@]3(C)CC[C@@H]2[C@@]2(C)C=CC(=O)C=C12 | inactive | 
3 | CC1(C)CC/C(=C/c2ccc(Cl)cc2)C1(O)Cn1cncn1 (configuration not stated) | inactive | 
4 | C[C@]12CC[C@H](O)CC1=CC[C@H]1[C@H]3CCC(=O)[C@@]3(C)CC[C@@H]12 | inactive | 
5 | CC=C(C)C(=O)N[C@@H](c1ccccc1)[C@@H](O)C(=O)O[C@H]1C[C@@]2(O)[C@@H](OC(=O)c3ccccc3)[C@@H]3[C@]4(OC(C)=O)CO[C@@H]4C[C@H](O)[C@@]3(C)C(=O)[C@H](OC(C)=O)C(=C1C)C2(C)C | inactive | 
6 | Clc1cnc(Oc2ccc(Oc3ncc(Cl)cc3Cl)cc2)c(Cl)c1 | inactive | 
7 | C[C@]12Cc3cn[nH]c3C[C@@H]1CC[C@@H]1[C@H]2CC[C@@]2(C)[C@H]1CC[C@]2(C)O | inactive | 
8 | O=C1CCC[C@@H]2[C@H]3CCCN4CCC[C@@H](CN12)[C@@H]34 | inactive | 
9 | COc1cc2cc(c1Cl)N(C)C(=O)C[C@H](OC(=O)C(C)C)[C@]1(C)O[C@H]1[C@H](C)[C@@H]1C[C@@](O)(NC(=O)O1)[C@H](OC)C=CC=C(C)C2 | inactive | 
10 | COC1=CC(C)=C[C@@H](C)[C@@H](O)[C@@H](C)CC(C)=CC=C[C@H](OC)[C@H]([C@@H](C)[C@@H](O)[C@H](C)[C@@]2(O)C[C@@H](O)[C@H](C)[C@@H](C(C)C)O2)OC1=O | inactive | 
11 | c1cc2c(cc1[C@H]1OC[C@H]3[C@H]1CO[C@H]3c1ccc3c(c1)OCO3)OCO2 | inactive | 
12 | CC(O)=C(C#N)C(=O)Nc1cc(Br)ccc1Br | inactive | 
13 | CC(C)(C)C(O)C(Oc1ccc(Cl)cc1)n1cncn1 (configuration not stated) | inactive | 
14 | CC(=Cc1csc(C)n1)[C@@H]1C[C@H]2O[C@@H]2CCC[C@H](C)[C@@H](O)[C@@H](C)C(=O)C(C)(C)[C@@H](O)CC(=O)O1 | inactive | 
15 | C[C@H]([C@H](O)CCC(C)(C)O)[C@H]1CC[C@@]2(O)C3=CC(=O)[C@@H]4C[C@@H](O)[C@@H](O)C[C@]4(C)[C@@H]3CC[C@]12C | inactive | 
16 | C=CCON=C(C[C@H]1O[C@@H]2O[C@]3(C)CC[C@@H]4[C@H](C)CC[C@@H]([C@H]1C)[C@@]24OO3)[C@H]1O[C@@H]2O[C@]3(C)CC[C@H]4[C@H](C)CC[C@@H]([C@@H]1C)[C@@]24OO3 | inactive | 
17 | CO[C@H]1CCC(O[C@H]2C[C@H]([C@]3(C)CC[C@]4(C[C@H](O)[C@@H](C)[C@@H]([C@@H](C)C=C(C)C(=O)[C@H](C)C[C@H](C)C(=O)O)O4)O3)O[C@]3(O[C@@H]([C@H]4O[C@@](O)(CO)[C@H](C)C[C@H]4C)C[C@H]3C)[C@H]2C)O[C@H]1C (some centres not stated) | inactive | 
18 | N#C[C@H](O[C@@H]1O[C@H](CO[C@@H]2O[C@H](CO)[C@H](O)[C@H](O)[C@H]2O)[C@H](O)[C@H](O)[C@H]1O)c1ccccc1 | inactive | 
19 | C[C@@H]1CC[C@H]2[C@@H](C)C(=O)O[C@@H]3O[C@@]4(C)CC[C@H]1[C@]32OO4 | inactive | 

Row | SMILES | Potency | activity change, negative = inhibition
20 | CC(C)(O)C=CC(=O)[C@](C)(O)[C@H]1[C@H](O)C[C@]2(C)[C@@H]3CC=C4[C@@H](C=C(O)C(=O)C4(C)C)[C@]3(C)C(=O)C[C@@]12C | inactive | 
21 | C=C[C@@H]1CN2CCC1C[C@@H]2[C@@H](O)c1ccnc2ccccc12 (some centres not stated) | inactive | 
22 | C[C@]12N[C@H](Cc3ccccc31)c1ccccc12 | inactive | 
23 | Cc1c(C(=O)c2cccc3ccccc23)c2cccc3c2n1[C@H](CN1CCOCC1)CO3 |  | -12% [at 3.88 µM]
24 | CC(=Cc1csc(C)n1)[C@@H]1C[C@H]2O[C@]2(C)CCC[C@H](C)[C@@H](O)[C@@H](C)C(=O)C(C)(C)[C@@H](O)CC(=O)O1 | inactive | 
25 | Cc1c(N)nc([C@H](CC(N)=O)NC[C@@H](N)C(N)=O)nc1C(=O)N[C@H](C(=O)N[C@@H](C)[C@H](O)[C@@H](C)C(=O)N[C@@H](C(=O)NCCc1nc(-c2nc(C(=O)NCCC[S+](C)C)cs2)cs1)[C@@H](C)O)C(O[C@H]1O[C@H](CO)[C@H](O)[C@@H](O)[C@@H]1O[C@H]1O[C@H](CO)[C@@H](O)[C@H](OC(N)=O)[C@H]1O)c1cnc[nH]1 (some centres not stated) | inactive | 
26 | CCC(=O)OC1CCC2C3CCC4=CC(=O)CC[C@@]4(C)C3CC[C@]12C (some centres not stated) | inactive | 
27 | CC(=O)OCC1=C(C(=O)O)N2C(=O)[C@@H](N)[C@@H]2SC1 | inactive | 
28 | COc1ccc(CC2NCCc3cc(OC)c(OC)cc32)cc1OC (configuration not stated) | inactive | 
29 | CC(C)N[C@@H]1CCn2c(=O)[nH]c3cccc(c32)[C@@H]1O | inactive | 
30 | CC(C)[C@]12O[C@@H]1[C@@H]1O[C@]13[C@]1(O[C@H]1C[C@@H]1C4=C(CC[C@@]13C)C(=O)OC4)[C@H]2O | inactive | 
31 | CCO/N=C(\CC)C1=C(O)CC(c2c(C)cc(C)cc2C)CC1=O (configuration not stated) | inactive | 
32 | CCOC(=O)c1c(C(C#N)=CN)c2ccc(Cl)c(Cl)c2n1C | inactive | 
33 | C[C@@H]1[C@H](O)[C@@H](C)C=CC=CCCC=CC=CC=CC=C[C@H](O[C@H]2O[C@@H](C)[C@H](O)[C@@H](N)[C@@H]2O)CC2O[C@](O)(C[C@@H](O)[C@H](O)CC[C@@H](O)C[C@@H](O)C[C@@H](O)CC(=O)O[C@H]1C)C[C@H](O)[C@H]2C(=O)O | inactive | 
34 | C#CCOC(=O)C1=CCCN(C)C1 | inactive | 
35 | C#C[C@]1(O)C=C[C@@H]2[C@@H]3CCC4=CC(=O)CC[C@@H]4[C@H]3CC[C@@]21CC | inactive | 
36 | COc1ccc2c(c1)[C@]13CCCCC1C(C2)N(C)CC3 (some centres not stated) | 473 nM (active) | 
37 | C[C@@]12OC(=O)[C@]1([C@@H](O)[C@@H]1C=CCCC1)NC(=O)[C@H]2CCCl | inactive | 
